Measured values taken from ChEMBL document CHEMBL4513216, “Probing the Open Global Health Chemical Diversity Library for Multistage-Active Starting Points for Next-Generation Antimalarials” (ACS Infect Dis, 2020).
Hit rate of the full screen: of about 68,000 compounds, about 2,700 (4%) showed an effect of 50% or more. This excerpt belongs to a sample that is enriched for strong results.

System: Plasmodium berghei
Test: Screen against P. berghei liver stage (PbLuc), transformed with Luciferase, at 2uM
Assay type: functional, HepG2
Conditions: tested at 2 uM

Compound | INHIBITION
COC(=O)C(C)(C)NC(=O)c1cnc(Cc2ccc(F)cc2)s1 | -32.82%
COc1ccccc1C1CC(=O)Nc2nc(N3CCCCC3)sc21 (stereo not drawn) | -71.12%
O=C1NCCCCC1Sc1nnc(C2CC2)n1C1CC1 (stereo not drawn) | 58.24%
Cc1nn(CCC#N)c(C)c1CCC(=O)N(C)Cc1ccsc1 | 35.84%
Cc1cnc(C(=O)N2C[C@@H]3CC[C@H]2CN(Cc2cscn2)C3)[nH]1 | -0.62%
Cc1noc(C)c1CN1CCc2ncc(CN(C)C)n2CC1 | 1.48%
COC1CCN(CCNC(=O)NC(C)c2ccc(F)c(F)c2)CC1 (stereo not drawn) | 54.29%
CCn1nc(C)cc1C(=O)N1CC[C@H](OC)[C@H]2CN(CC3CC3)C[C@H]21 | 24.51%
CCCc1noc(C(C)S(=O)(=O)Cc2nc(C3CC3)no2)n1 (stereo not drawn) | -7.66%
CN(C)CCN1C(=O)CC[C@@H]2[C@H]1CCN2C(=O)c1ccc(C#N)cc1 | 33.35%
COC(=O)C1CCN(C(=O)c2nnc3ccc(Cl)cc3n2)CC1 | 24.52%
O=c1ccc2c(n1CCN1CCCC1)CCN(Cc1ccoc1)CC2 | -1.79%
CC(C)c1noc(OCC(=O)N(C)C(C)C)n1 | -6.48%
O=C1NCCCCC1NC(=O)N1CCCc2ccccc21 (stereo not drawn) | 12.66%
COCCN1CCCC(CCCc2ccccn2)(C(N)=O)C1 (stereo not drawn) | 55.74%
CN(C)CC(=O)N1Cc2ncn(C)c2C(COCC2CCOCC2)C1 (stereo not drawn) | 6.8%
Cn1cc(C(=O)NCc2ccc(N3CCCC3)nc2)ccc1=O | -0.05%
O=C(c1cc(-c2ccc(O)cc2)n[nH]1)N1CCCC1c1cccnc1 (stereo not drawn) | 35.01%
CCC(O)CNc1nccc(-c2ccc(C)nc2C)n1 (stereo not drawn) | -23.27%
O=C(Cc1ccsc1)N1C[C@@H]2OCCN(c3cnccn3)[C@@H]2C1 | 21.42%
CCOCCN1CCN(Cc2nnc(C3CC3)o2)CC1CC (stereo not drawn) | -0.55%
CCS(=O)(=O)c1ccc2oc([C@H]3CCN(CC4CCCCC4)C3)nc2c1 | 44.13%
COc1cccn(Cc2nnc(-c3cccnc3)o2)c1=O | -16.19%
O=C(Nc1cccc(Cl)c1)c1nn(C2CCS(=O)(=O)C2)c2c1CCCC2 (stereo not drawn) | 21.33%
CCCS(=O)(=O)CC(=O)Nc1ccsc1 | 22%

Compound | INHIBITION
Cc1nn(C)c(N2CCOCC2)c1CNCc1ccc(CO)c(F)c1 | 63.05%
Cc1nc(N2CCN(C(=O)c3ccncc3)CC2)c2c(n1)c(C)nn2C | 4.87%
CCNC(=O)[C@@H]1C[C@H](NC(=O)Cn2ccnc2)CN1Cc1ccsc1 | -35.46%
CCN(Cc1ccco1)C(C)c1nc(C(C)(C)C)no1 (stereo not drawn) | 33.78%
CN1CCN(C[C@@H]2CN(C(=O)NCC3CCCCC3)C[C@@H]2CO)CC1 | -26.04%
CN1CCN2C(=O)N(C3CCOCC3)C[C@H]2C1 | 52.36%
O=C(NCc1cc(-c2ccccc2)no1)NC1CCCCNC1=O (stereo not drawn) | 65.38%
CC(=O)Nc1nc(C(=O)N2CCCCC2Cn2cc(C)cn2)cs1 (stereo not drawn) | -7.73%
COc1ccc(-c2noc(C3CC(C(C)C)=NO3)n2)cc1 (stereo not drawn) | 7.37%
Cc1ncc(S(C)(=O)=O)c(N(C)CCCc2cnn(C)c2)n1 | 13.95%
Cc1ccc(C(C(=O)N(C)CCc2cn[nH]c2)N(C)C)cc1 (stereo not drawn) | 69.67%
CC(C)S(=O)(=O)NCC1CCCN(C(=O)c2ccc(Cl)cc2)C1 (stereo not drawn) | 16.82%
CCN(C)C(=O)c1cc(-c2ccn(C(C)C)n2)n2ccccc12 | -8.84%
CC(NC1CCSCC1)c1ccccc1-n1cccn1 (stereo not drawn) | 27.52%
Cc1cnc(C(=O)N2C[C@@H]3CC[C@H]2CN(c2cnccn2)C3)cn1 | 53.98%
O=C(C1CCOCC1)N1CCc2ncnc(-c3ccc(F)cc3)c2CC1 | -7.01%
Cc1ccc(CN2CCc3nnc(CN4CCCC4=O)n3CC2)s1 | 60.6%
CS(=O)(=O)NCCNC(=O)NC1(c2ccc(F)cc2)CCCC1 | 52.3%
c1cc2occc2c(N2CCCC(c3nncn3C3CC3)C2)n1 (stereo not drawn) | 12.62%
Cc1cc(C(F)(F)F)nc(CNC(=O)CCC2CCCCN2C)n1 (stereo not drawn) | 54.77%
CCC(CNC(=O)c1nc(=O)[nH][nH]1)Oc1cccc(F)c1 (stereo not drawn) | 6.92%
CN(C)C(=O)c1cnc(-c2ccc3c(c2)OCO3)s1 | -197.6%
NC(=O)c1csc(N2CCCC(c3nc4ccccc4[nH]3)C2)n1 (stereo not drawn) | -41.06%
COc1ccc(CCN2C(=O)O[C@@H]3CN(C4CCOCC4)C[C@@H]32)cc1 | 1.42%
CSc1ccc(CN(C)Cc2noc(C(C)(C)C)n2)cc1 | 21.28%

Compound | INHIBITION
COCc1n[nH]c2c1CN(Cc1cccs1)C2 | 56.21%
Cc1cnc(CCNc2cccc(CC3CCCNC3)n2)s1 (stereo not drawn) | 23.7%
CC(=O)N1CCc2ccc(NC(=O)c3cn(C)nn3)cc2C1 | 29.65%
O=C(c1cnc(-c2cnccn2)s1)N1CCCC(n2cccn2)C1 (stereo not drawn) | 35.65%
CC(C)NC(=O)CC(C)NCc1cc(Cl)ccc1F (stereo not drawn) | 52.51%
CCc1nccn1C1CCCN(C(=O)c2ccc(OC)c(OC)c2)C1 (stereo not drawn) | -14.17%
CC(C)Oc1cc(N2CC[C@H](CO)[C@@H](O)C2)nc(N)n1 | -1.63%
CN(C)C(CNCc1nc(-c2ccsc2)no1)c1ccco1 (stereo not drawn) | 11.18%
Cc1ccc(CN2CC[C@H]3OCC[C@@]3(COCC(=O)N(C)C)C2)s1 | -14.52%
O=C1CO[C@@H]2CN(CC3CCOC3)C[C@H]2N1Cc1cccc(F)c1 (stereo partly drawn) | -12.84%
CCN(CC)S(=O)(=O)N1CCCC(c2ncc3c(n2)CCN(C)C3)C1 (stereo not drawn) | 3.38%
N[C@H]1c2ccccc2C[C@@H]1NC(=O)C1CCN(Cc2ccco2)CC1 | 22.88%
Cc1nccc(C2CCCCN2Cc2ccc(F)cc2)n1 (stereo not drawn) | -10.12%
Cc1cc2c(cc1Cl)C=CC1(CCN(C(=O)N3CCOCC3)CC1)O2 | 57.47%
CC(=O)N(Cc1noc(C)n1)C1CCN(Cc2ccncc2Cl)C1 (stereo not drawn) | 53.72%
Cc1cc(NC(=O)CN2CCn3c(nnc3C3CC3)C2)on1 | 17.12%
O=C(c1n[nH]c(=O)c2ccccc12)N1CCC(O)(CN2CCOCC2)C1 (stereo not drawn) | -28.4%
COc1cccc(F)c1-c1nc2c([nH]1)c(C1CC1)nn2C | 21.14%
CS(=O)(=O)CCCN(CCc1cccc(F)c1)C1CC1 | 7.36%
C[C@@H]1CN(Cc2ccco2)CCN1C(=O)Cc1ccccc1F | 50.68%
O=C([C@H]1CN(Cc2ccccc2F)C[C@H]2OCC[C@@H]12)N1CCCO1 | 13.61%
O=C(O)c1ccccc1-n1cnc(CN2CCc3ccccc32)c1 | -26.26%
CCN1CC2(CC1=O)CN(C(C)=O)CCN(S(=O)(=O)CC)C2 (stereo not drawn) | -161.57%
